A selection: hits, their analogues and other compounds. The true share with any hit is near 5.3%.
VACV mCherry inh: vaccinia inhibition (mCherry reporter); Vaccinia virus mCherry reporter infection, fluorescence; Potency, µM (doses to about 36.5 µM), usual class: inhibitors; hit rate 0.63% among 310,000; AID 720579; calls by dose curve; tested in A549 cells; further: nearly all actives have a fitted effect of over 35% in size
HCV inhibitor: HCV inhibition; AID 651820; Huh7.5.1 HCVcc-Cre infection, luciferase reporter, 44 h; hit rate 3.4% among 340,000; Potency, µM (series often up to 41.8 µM), most hits filed as inhibitors; active means well fitted inhibition curve with a large enough effect; inconclusive means small, poorly fitted or top-dose-only effect, or another doubt; inactive means no such curve, though single readings can be large or run the other way
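Cells seeded at 1,000/well and cultured 4 h, then compounds added followed by HCVcc-Cre virus (~0.5 moi). After 44 h further culture, luciferase substrate was added, plates held 15 min at room temperature, and luminescence read for 15 sec.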
MARV entry inh: blocks Marburg virus binding to or entry into cells. Marburg virus pseudotyped entry inhibition, cell reporter. Potency, µM (doses to about 37.8 µM), hits mostly inhibitors. hit rate 1.8% among 300,000. AID 540276; calls by dose curve; tested in HEK293 cells
FMDV inh: blocks foot and mouth disease virus; hit rate 1.2% among 410,000; FMDV antiviral cell-based qHTS; Potency, µM (top dose mostly 57.9 µM), actives largely listed as inhibitors; calls by dose curve; tested in HEK293T cells; further: read-out not given here; nearly all actives have a fitted effect of over 45% in size
Vaccinia Venus: inhibitors of vaccinia virus (Venus reporter) | Vaccinia virus Venus reporter expression, fluorescence | Potency, µM (series often up to 36.5 µM), hits mostly inhibitors | hit rate 0.46% among 330,000; calls by dose curve; tested in A549 cells; further: nearly all actives have a fitted effect of over 30% in size
Lassa entry inh: Lassa virus entry inhibition; AID 540256; hit rate 1.2% among 300,000; Lassa virus pseudotype entry inhibition, cell reporter; Potency, µM (top dose mostly 37.9 µM), most hits filed as inhibitors; calls by dose curve; tested in HEK293 cells; further: nearly all actives have a fitted effect of over 50% in size
Each line names hits and unclear results; the compound was inactive in the other large screens; ! = not confirmed by another sample.

COc1ccc(C2C3=C(Nc4ncnn42)c2ccccc2CCC3)cc1 (configuration not stated)	none (no result: FMDV inh)
COc1ccc(-c2onc(C)c2C)cc1S(=O)(=O)Nc1cccc(C#N)c1	VACV mCherry inh inconclusive (no result: HCV inhibitor, MARV entry inh)
CCN(CC)C(=O)c1sc2c(c1C)c(=O)n(CCc1ccccc1)c(=O)n2Cc1cccc(Cl)c1	FMDV inh inconclusive, Lassa entry inh 6.3µM (no result: HCV inhibitor, MARV entry inh)
CC[C@]12c3[nH]c4ccccc4c3CCN1C(=O)C(CC(=O)NC/C=C(\C)CCC=C(C)C)C[C@@H]2C(=O)N1CCN(C(=O)c2ccco2)CC1 (some centres not stated)	HCV inhibitor inconclusive, FMDV inh inconclusive (no result: MARV entry inh, Lassa entry inh)
CCCCc1ccc(C(=O)COC(=O)c2ccc3nc(C)c(C)nc3c2)cc1	none (no result: HCV inhibitor, MARV entry inh, FMDV inh, Lassa entry inh)
Cc1[nH]c2ccc(-c3nnc(SCC(=O)c4ccc(F)cc4)o3)cc2c1C	Lassa entry inh 9.2µM (no result: FMDV inh)
COc1ccccc1N1CCN(CCCNC(=O)C2CCCN(c3ncnc4c3nc3n4CCCCC3)C2)CC1 (configuration not stated)	HCV inhibitor 13µM, FMDV inh inconclusive (no result: VACV mCherry inh, MARV entry inh, Vaccinia Venus, Lassa entry inh)
O=C(CSc1oc(-c2ccccc2)nc1S(=O)(=O)c1ccc(Br)cc1)c1ccccc1	none (no result: HCV inhibitor)
COc1ccc(C(C(=O)NCc2ccccc2)N(C(=O)c2snc(C(N)=O)c2N)c2ccccc2OC)cc1 (configuration not stated)	HCV inhibitor inconclusive, MARV entry inh inconclusive, Lassa entry inh inconclusive
COc1ccc(Br)cc1C(=O)Nc1cc(C)cc(C)c1	HCV inhibitor 5.6µM
COc1ccccc1N1CCN(c2cc(C)nc3c(-c4ccc(Cl)cc4)c(C)nn23)CC1	none (no result: HCV inhibitor, MARV entry inh)
Cc1cccc(NCC(=O)N/N=C\c2ccc[nH]2)c1	VACV mCherry inh inconclusive, HCV inhibitor 8.9µM, MARV entry inh 7.1µM, Lassa entry inh inconclusive
COc1cc(CN2CCCC(n3cc(C(=O)N4CCCCC4)nn3)C2)cc2c1OCO2 (configuration not stated)	none (no result: HCV inhibitor, MARV entry inh, Lassa entry inh)
FC(F)(F)c1cc(-c2cccs2)nc(-n2cc(Cl)cn2)n1	HCV inhibitor 10µM, FMDV inh inconclusive (no result: VACV mCherry inh, Vaccinia Venus)
COc1cc(-c2nc3cnccn3c2Nc2ccc(C(C)C)cc2)ccc1O	VACV mCherry inh inconclusive, HCV inhibitor inconclusive, MARV entry inh inconclusive, FMDV inh 40µM, Vaccinia Venus inconclusive, Lassa entry inh inconclusive
Cc1cc(N2CCN(C)CC2)nc2ccc(NC(=O)c3ccc4c(c3)OCO4)cc12	VACV mCherry inh inconclusive, HCV inhibitor 10µM, MARV entry inh 4.1µM, Vaccinia Venus inconclusive, Lassa entry inh 16µM
CCN(CC)S(=O)(=O)c1ccc(NC(=O)Nc2cccc(C(F)(F)F)c2)cc1	HCV inhibitor 11µM, MARV entry inh inconclusive, FMDV inh inconclusive, Lassa entry inh inconclusive (no result: VACV mCherry inh, Vaccinia Venus)
Fc1ccc(-n2nnnc2-c2cnc(-c3cccs3)nc2C(F)(F)F)cc1	HCV inhibitor 10µM, MARV entry inh inconclusive, FMDV inh 16µM, Lassa entry inh inconclusive (no result: VACV mCherry inh, Vaccinia Venus)
COc1cc(CNn2nnnc2N)cc(Br)c1OCc1c(Cl)cccc1Cl	HCV inhibitor 13µM, MARV entry inh inconclusive, FMDV inh inconclusive, Lassa entry inh inconclusive (no result: VACV mCherry inh, Vaccinia Venus)
CC1CCC/C(=C\c2ccc(O)cc2)C1=O (configuration not stated)	none (no result: VACV mCherry inh, MARV entry inh, Vaccinia Venus, Lassa entry inh)
CCCCCOC(=O)C1=C(C)Nc2ncnn2C1c1cccs1 (configuration not stated)	VACV mCherry inh inconclusive, HCV inhibitor inconclusive, MARV entry inh inconclusive, FMDV inh inconclusive, Vaccinia Venus inconclusive, Lassa entry inh 21µM
COC(=O)C[N+](C)(C)CC#Cc1ccccc1	Lassa entry inh 5.17µM
COc1cc(NC(=O)c2cccc(C)c2)c(OC)cc1NC(=O)CN1CCCCC1	VACV mCherry inh inconclusive, HCV inhibitor inconclusive, Lassa entry inh inconclusive
O=C1C(Nc2ccccc2)=C(N2CCCCC2)C(=O)c2ccccc21	HCV inhibitor 10µM, MARV entry inh inconclusive, Vaccinia Venus inconclusive
CCOC(=O)c1c(-n2c(C)cc(C=O)c2C)sc2c1CCCC2	HCV inhibitor inconclusive, MARV entry inh 11.6µM, Lassa entry inh 9.2µM (no result: VACV mCherry inh, Vaccinia Venus)
CCCNc1nc(Nc2ccc(C)cc2)nc(N2CCCC2)n1	HCV inhibitor 10µM, MARV entry inh 15µM (no result: VACV mCherry inh, Vaccinia Venus)
CCCCn1c(=O)[nH]c(=O)c2c1nc(-c1ccccc1F)n2Cc1ccccc1OC	HCV inhibitor 10µM, MARV entry inh inconclusive, FMDV inh inconclusive, Lassa entry inh 11µM
COc1ccc(CCNCc2c(OC)ccc3ccccc23)cc1	VACV mCherry inh inconclusive, HCV inhibitor inconclusive (no result: MARV entry inh, Lassa entry inh)
COc1ccccc1CNc1nc(-c2ccco2)nn1S(=O)(=O)c1ccc(C)cc1	none (no result: HCV inhibitor)
CCOc1cccc(CNCCO)c1OCc1ccc(Cl)cc1	HCV inhibitor inconclusive, MARV entry inh inconclusive, FMDV inh inconclusive
CC1CC(C)CN(c2ncc3c(n2)CC(c2ccccc2Cl)CC3=O)C1 (configuration not stated)	MARV entry inh inconclusive, FMDV inh inconclusive, Lassa entry inh 10µM (no result: VACV mCherry inh)
CCOc1ccc2oc(C(=O)NCc3ccccc3CN3CCCC3)c(C)c2c1	HCV inhibitor 16µM, FMDV inh inconclusive (no result: VACV mCherry inh, MARV entry inh, Vaccinia Venus, Lassa entry inh)
COc1ccc(NC(=O)/C(Cl)=C(/Cl)S(=O)(=O)Cc2ccc(C)cc2)cn1	HCV inhibitor 2.5µM, MARV entry inh 4.5µM, FMDV inh 22µM, Vaccinia Venus 14µM, Lassa entry inh 14µM (no result: VACV mCherry inh)
Cc1c(C(=O)N2CCN(Cc3ccc4c(c3)OCO4)CC2)sc2ncnc(N3CCN(c4ccccc4)CC3)c12	HCV inhibitor inconclusive, FMDV inh 2.5µM (no result: VACV mCherry inh, MARV entry inh, Vaccinia Venus, Lassa entry inh)
O=C(NCCSc1ccccc1)c1ccccc1	MARV entry inh inconclusive, Lassa entry inh inconclusive
COc1ccc(-c2ccc(CN3C(C(C)C)C(=O)N(Cc4cn(CCC5OCCO5)nn4)CCS3(=O)=O)cc2)cn1 (configuration not stated)	none (no result: VACV mCherry inh, HCV inhibitor, MARV entry inh, FMDV inh, Vaccinia Venus)
COc1ccc(OC)c(C(=O)/C=C/c2ccccc2C(F)(F)F)c1	HCV inhibitor 10µM, MARV entry inh inconclusive, FMDV inh 20µM, Lassa entry inh inconclusive (no result: VACV mCherry inh, Vaccinia Venus)
O=[N+]([O-])c1ccc2c(c1)C(N1CCN(CCO)CC1)Cc1ccc(F)cc1S2 (configuration not stated)	none (no result: HCV inhibitor, MARV entry inh, Lassa entry inh)
Cc1cc(NC(=O)CSCC(=O)Nc2ccccc2OC(F)F)no1	none
CCOc1cc(CNCCN2CCOCC2)ccc1OCc1ccccc1Cl	HCV inhibitor 2.8µM, MARV entry inh inconclusive, Lassa entry inh inconclusive
CC(C)N1CCc2c(sc(NC(=O)c3ccc4ccccc4c3)c2C(N)=O)C1	HCV inhibitor 8.9µM (no result: VACV mCherry inh, MARV entry inh, Vaccinia Venus, Lassa entry inh)
CCOC1=C2[C@@H](CN(S(=O)(=O)c3ccc(C)cc3)[C@H]2c2cccc3ccccc23)[C@H]2C(=O)N(c3ccccc3)C(=O)[C@H]2C1	none (no result: HCV inhibitor, MARV entry inh, Lassa entry inh)
Cc1cccc(NC(=O)CSc2nnc(NC(=O)CN3CCCCC3)s2)c1	none (no result: VACV mCherry inh, FMDV inh, Vaccinia Venus)
CCc1ccc2nc(N=C(N)N)nc(C)c2c1	VACV mCherry inh inconclusive, HCV inhibitor 5µM, MARV entry inh inconclusive, FMDV inh inconclusive, Vaccinia Venus inconclusive
O=C(NCC(c1cccnc1)N1CCN(Cc2ccccc2)CC1)C(=O)Nc1ccc(Cl)cc1 (configuration not stated)	FMDV inh inconclusive (no result: HCV inhibitor, MARV entry inh)
CCn1c(=O)c2ccccc2n(Cc2ccccc2C)c1=O	none (no result: VACV mCherry inh, MARV entry inh, Vaccinia Venus, Lassa entry inh)

High-throughput results: PubChem BioAssay, National Center for Advancing Translational Sciences (NCATS)
